Experimental data published in PMC4552634, “A New Set of Chemical Starting Points with Plasmodium falciparum Transmission-Blocking Potential for Antimalarial Drug Discovery” (PLoS ONE, 2015).
Read-outs that look alike come from different tables or passages of the source. Out of some 13,000 compounds screened, about 3,200 (25%) showed an effect of 50% or more. The list shows a part of the results.

Tested on: P. falciparum stage V gametocytes
Design: BacTiter-Glo ATP luminescence viability of purified stage V gametocytes in 384-well plates, per cent inhibition versus DMSO
Settings: 48 h, 5 µM, inhibitor

Row | Compound | % Inhibition [%] | % Inhibition (% Inhibition) [%]
1 | O=C(NC1CC1)c1ccc(N2CCC(Cc3ccccc3)CC2)c([N+](=O)[O-])c1 [TCMDC-123724] | 45.67 | 
2 | O=C(NC1CCN(CCN2CCC(c3cn(CCO)c4ccccc34)CC2)CC1)c1ccc(-c2ccc(C(F)(F)F)cc2)cc1 [TCMDC-138871] | 111.6 | 
3 | COc1ccc(CNCCCCCNCc2ccc(Cl)c(Cl)c2)cc1Cl [TCMDC-140365] | 23.3 | 
4 | COc1ccc(CC(=O)NC2CCN(c3ccnc4cc(Cl)ccc34)C2)cc1 (stereo not drawn) [TCMDC-133665] | -28.04 | 
5 | O=C(c1csc(-c2cccnc2)n1)N1CCc2cc3nccc(N4CCN5CCC[C@H]5C4)c3cc21 [TCMDC-140044] | 44.75 | 
6 | O=C(/C=C/c1ccccc1O)NC1CCC(CN2CCC(c3c[nH]c4ccccc34)CC2)CC1 (stereo not drawn) [TCMDC-139720] |  | 84.95
7 | CN1CCC(N(Cc2ccc(-c3ccc(C(F)(F)F)cc3)cc2)C(=O)Cn2c(SCc3cccc(F)c3F)cc(=O)c3c2CCC3)CC1 [TCMDC-141319] | 92.96 | 
8 | CC(C)(C)c1ccc(CNC(=O)/C=C/c2ccc(CNC3CCNCC3)cc2)cc1 [TCMDC-140773] | 88.02 | 
9 | NC(=O)C1CCN(Cc2cccc(-c3cccc(-c4nc5cc(C(F)(F)F)ccc5[nH]4)c3)c2)CC1.O=C(O)C(F)(F)F [TCMDC-132696] | -65.64 | 
10 | O=C(C=Cc1ccccc1Br)NC1CCC(CN2CCC(c3c[nH]c4ccccc34)CC2)CC1 (stereo not drawn) [TCMDC-139917] |  | 13.62
11 | CNc1c2c(nc3ccc(NC(=O)CCCCCCc4ccccc4)cc13)CCCC2 [TCMDC-139066] | 79.48 | 
12 | COc1cc(NC(=O)N2CCc3ccc(OCCC4CCCN4C)cc32)cc(C(F)(F)F)c1 (stereo not drawn) [TCMDC-140248] | -14.34 | 
13 | O=C(C=Cc1ccccc1C(F)(F)F)NC1CCC(CN2CCC(c3c[nH]c4ccccc34)CC2)CC1 (stereo not drawn) [TCMDC-139915] |  | 18.99
14 | O=C(Nc1ccc(OC2CCN(Cc3ccc(F)cc3)CC2)c(Cl)c1)c1ccsc1 [TCMDC-133745] | -5.727 | 
15 | CCNc1cc(C(=O)N[C@@H](Cc2ccccc2)[C@H](O)CN[C@@H]2CCc3ccccc32)cc(N2CCCCS2(=O)=O)c1 [TCMDC-134706] | 14.74 | 
16 | CC(C)CNCc1ccc(-c2ccc(CN(CCCN3CCN(C)CC3)C(=O)CCC3CCCC3)cc2)cc1 [TCMDC-140559] | 105.9 | 
17 | O=C(C=Cc1ccccc1Br)NC1CCC(CN2CCC(c3c[nH]c4ccccc34)CC2)CC1 (stereo not drawn) [TCMDC-139905] |  | 19.58
18 | COc1ccccc1-c1ccc(CNC(=O)C(CN2CCN(C)CC2)c2ccccc2)cc1 (stereo not drawn) [TCMDC-136897] | 12.07 | 
19 | Cc1cc(C(=O)Nc2ccc3c(c2)CCN3C2CCN(Cc3ccc(O)cc3)C2)no1 (stereo not drawn) [TCMDC-135078] | -0.5259 | 
20 | CC(C)(C)c1ccc(CN2CCCCC(NC(=O)c3cc(-c4ccccc4F)cs3)C2)cc1 (stereo not drawn) [TCMDC-134465] | 82.77 | 
21 | CC(C)(C)[C@@H](Nc1ccc(C#N)c2ccccc12)C(=O)NC1(Cc2ccc(O)c(Br)c2)CCCC1 [TCMDC-136784] | 27.12 | 
22 | CCOc1c(Br)cc(Cl)cc1CNCCCNc1nc2ccccc2[nH]1 [TCMDC-140106] | 5.667 | 
23 | COc1ccc2nccc(N3CCN(CCNCc4ccc5c(n4)NC(=O)CS5)CC3)c2n1 [TCMDC-141967] | -20.32 | 
24 | Cc1nc(-c2cccc(Nc3nccc(NCC(O)c4ccc(C(F)(F)F)cc4)n3)c2)cs1 (stereo not drawn) [TCMDC-136591] | 22.87 | 
25 | CO/C(=C\C=C\c1cc2cc(Cl)c(Cl)cc2[nH]1)C(=O)NCC(C)(C)CN(C)C [TCMDC-139037] | -32.83 | 
26 | Clc1ccc(Nc2nc3ccc(Cl)cc3nc2Nc2ccc(Cl)cc2)cc1 [TCMDC-137772] | 143.7 | 

Row | Compound | % Inhibition [%] | % Inhibition (% Inhibition) [%]
27 | Cc1cc(NC(=O)Nc2ccc3nc(C)oc3c2)c2cc(Cl)ccc2n1 [TCMDC-140076] | 38.43 | 
28 | Cc1cc(NCCc2ccccc2)nc(/N=C(\N)Nc2ccc(Cl)cc2)n1 [TCMDC-131843] | 52.3 | 
29 | O=C(/C=C/c1ccccc1Cl)NC1CCC(CN2CCC(c3c[nH]c4ccccc34)CC2)CC1 (stereo not drawn) [TCMDC-139699] |  | 83.67
30 | COc1cccc2cc(C(=O)N[C@@H](CC(C)C)C(=O)N[C@H](C=NN(C)C(=O)OC(C)(C)C)Cc3ccccc3)oc12 [TCMDC-136133] | 30.7 | 
31 | O=C(C=Cc1ccccc1C(F)(F)F)NC1CCC(CN2CCC(c3c[nH]c4ccccc34)CC2)CC1 (stereo not drawn) [TCMDC-139903] |  | 54.81
32 | Fc1ccc2nc(-c3cccc(-c4ccc(CN5CCN(c6cnccn6)CC5)cc4)c3)[nH]c2c1 [TCMDC-132679] | 21.91 | 
33 | Cc1cc(-c2cc3nc4c(c(=O)n3[nH]2)CCCC4)c(C)o1 [TCMDC-125325] | 32.39 | 
34 | O=C(C=Cc1cccc(Cl)c1Cl)NC1CCC(CN2CCC(c3c[nH]c4ccccc34)CC2)CC1 (stereo not drawn) [TCMDC-139920] |  | -3.877
35 | COc1ccc2ccc(OC)c(CNCCCCCCNCc3c(OC)ccc4ccc(OC)cc34)c2c1 [TCMDC-137796] | 140.1 | 
36 | O=C(/C=C/c1ccccc1Cl)NC1CCC(CN2CCC(c3c[nH]c4ccccc34)CC2)CC1 (stereo not drawn) [TCMDC-139714] |  | 34.23
37 | O=C(O)C(F)(F)F.c1cc(CNCCc2ccncc2)cc(-c2ccc(-c3nc4ccccc4[nH]3)cc2)c1 [TCMDC-132856] | -34.48 | 
38 | Cc1ccc(Nc2nc(C)cc(NC3CCN(C)CC3)n2)cc1 [TCMDC-133997] | 39.13 | 
39 | Nc1nc2c(c(=O)[nH]1)-c1cccc(Br)c1CC2 [TCMDC-137755] | -6.306 | 
40 | COc1ccc(C(=O)CCC(=O)N(Cc2ccc(-c3ccc(CNCCc4ccc(S(C)(=O)=O)cc4)cn3)cc2)C2CC3CCC2C3)cc1F (stereo not drawn) [TCMDC-141515] | -37.66 | 
41 | CN1CCN(CCCN(Cc2cccc(-c3cccc(CNC4CCCC4)c3)c2)C(=O)/C=C/c2ccccc2)CC1 [TCMDC-140543] | 105.2 | 
42 | O=C(NC1CCC(CCN2Cc3cccc(F)c3C2)CC1)c1cccc(-c2cccnc2)c1 (stereo not drawn) [TCMDC-139623] | -21.05 | 
43 | COc1ccc(CNCC(C)(C)c2nc(-c3ccc(Cl)c(O)c3)c(-c3ccncc3)[nH]2)cc1 [TCMDC-140538] | -60.58 | 
44 | CCOC(=O)c1c(CNc2ccncc2)n(C)c2cc(Br)c(OC(C)=O)cc12 [TCMDC-125700] | -53.66 | 
45 | CC(=O)N1CCC(C(=O)Nc2ccc(-c3cccc(-c4nc5ccc(C(F)(F)F)cc5[nH]4)c3)cc2)CC1 [TCMDC-132166] | -13.72 | 
46 | O=C(C=Cc1ccc(Cl)c(Cl)c1)NCCCCCN1CCC(CCCNS(=O)(=O)c2ccc(F)cc2)CC1 [TCMDC-139589] | 110.7 | 
47 | O=C(/C=C/c1ccccc1O)NC1CCC(CN2CCC(c3c[nH]c4ccccc34)CC2)CC1 (stereo not drawn) [TCMDC-139705] |  | 20.65
48 | CC(C)CCNCc1ccc(OCc2cccc(COc3ccc(CNCCC(C)C)cc3I)c2)c(I)c1 [TCMDC-137274] | 110.6 | 
49 | COc1cc(NC(=O)C(c2ccc(Cl)cc2)C(C)C)cc(OC)c1OC (stereo not drawn) [TCMDC-125118] | 82.24 | 
50 | CCSc1nc2sc3c(c2c(=O)n1-c1ccccc1)CCN(C)C3 [TCMDC-123852] | 14.1 | 
51 | Cc1cccc2nc(-c3cccc(-c4cccc(CNCc5ccc(S(C)(=O)=O)cc5)c4)c3)[nH]c12.O=C(O)C(F)(F)F [TCMDC-132896] | -8.61 | 
